Assay results as given in PubChem BioAssay (NCATS).
Inconclusive results are not listed. Unmarked numbers belong to inactive results. Active and inactive are the calls of the source. Calls follow the shape of the dose curve; as a rule, active = well fitted inhibition curve with a large enough effect; inconclusive = small, poorly fitted or top-dose-only effect; inactive = flat fitted curve, though single readings scatter. Where a SMILES comes first, the peptide text is derived from it. [ ]: non-standard residue; d: D form. PhLac = O=C(O)[CH](O)Cc1ccccc1; NMeV = CN[CH](C(=O)O)C(C)C

Experiment: Primary qHTS for inhibitors of nuclear receptor binding SET domain protein 2 (NSD2) in an isogenic RCH-ACV NSD2 p.E1099K mutant (9B) (AID 1645876); also: nearly all actives have a fitted effect of over 70% in size
Conditions: RCH-ACV (leukaemia line) NSD2 E1099K (9B) viability, CellTiter-Glo, 72 h; series mostly up to 44.9 µM; activity change, negative = viability loss: at the top concentration
% is scaled to controls: 0 for no effect and ±100 for the full control effect.

Compound	activity change, negative = viability loss	outcome	Potency
N#CC1C(=O)Nc2scc(-c3ccc(-c4ccccc4O)cc3)c2C1=O (centres undefined)	1.49%		
Cn1c(=O)c2nc(/C=C/c3cccc(Cl)c3)n(C)c2n(C)c1=O		inactive [at 91.9 µM]	
CO/N=C(/C(=O)N[C@@H]1C(=O)N2C(C(=O)O)=C(CSC(=O)c3ccco3)CS[C@H]12)c1csc(N)n1			inactive
CC(=O)OC(CSC1CCC(=O)OC(C)CCC(=O)C1)C(=O)O (centres undefined)		inactive	
COc1cc(C)c(C(=O)O[C@H]2[C@@H](O)[C@H](n3ccc(=O)[nH]c3=O)O[C@@H]2CO)c(OC)c1	-12.7% [at 17.3 µM]		
CC(CCC1(O)OC2CC3C4CCC5CC(O[C@@H]6O[C@H](CO)[C@@H](O)[C@H](O)[C@H]6O[C@@H]6OC[C@@H](O)[C@H](O)[C@H]6O)C(O)CC5(C)C4CCC3(C)C2C1C)CO[C@@H]1O[C@H](CO)[C@@H](O)[C@H](O)[C@H]1O (some centres undefined)		inactive [at 9.23 µM]	
CC1(C)CCCC2(C)C3=C(C(=O)OC3O)C(O)CC12 (centres undefined)	1%		
CCC1CC2C(C)=CC3CCCCC3C2(C)C2(OC(=O)C(C)(O)OC2=O)O1 (centres undefined)		inactive	
C/C=C/C=C/C=C/C(=O)O[C@@H]1C=C(CO)C(O)(C(=O)O)[C@@]2(C)CCCC(C)(C)[C@H]12 (some centres undefined)	-15.4% [at 17.3 µM]		
C=C(C(=O)O)[C@@H]1CC=C2CCC[C@H](C)[C@@]2(C)C1	-6.85%		
CC(C)C1=CC2=CCC3[C@](C)(CCC[C@@]3(C)C(=O)O)C2CC1=O (some centres undefined)	2.18%		
C/C=C(\C)C(=O)O[C@@H]1CC2[C@@H](CC=C3C[C@@H](O[C@H]4C[C@H](OC)[C@H](O[C@H]5C[C@H](OC)[C@H](O[C@H]6C[C@H](OC)[C@H](O[C@H]7C[C@@H](OC)[C@H](O[C@@H]8O[C@H](CO)[C@@H](O)[C@H](O)[C@H]8O)[C@@H](C)O7)[C@@H](C)O6)[C@@H](C)O5)[C@@H](C)O4)CC[C@@]32C)[C@@]2(O)CC[C@H](C(C)=O)[C@@]12C (some centres undefined)	-12.3% [at 9.23 µM]		
CC1(CCC(=O)O)C(=O)C=CC23CC4CC(OC4(C)C2O)C13 (centres undefined)	-12.1%		
C=C[C@H]1[C@H](O[C@@H]2O[C@H](CO[C@@H]3OC[C@](O)(CO)[C@H]3O)[C@@H](O)[C@H](O)[C@H]2O)OC=C2C(=O)OCC[C@H]21	-2.14% [at 17.3 µM]		
CC(=O)OCC(=O)O[C@@H]1[C@H]2[C@@H](OC(=O)c3ccccc3)[C@@H](C)C[C@]2(O)[C@H](OC(C)=O)C2(C)[C@H]3CC(C)(C)C(=O)[C@@H]3CC1(OC(C)=O)[C@@H]2OC(C)=O (some centres undefined)	-6.98% [at 17.3 µM]		
CCC[C@@H]1C[C@@H](C(=O)N[C@@H]([C@H]2O[C@H](SC)[C@H](O)[C@@H](O)[C@@H]2O)[C@@H](C)O)N(C)C1		inactive	
C[C@@H]1CC[C@]2(C(=O)O)CC[C@]3(C)C(=CCC4[C@]5(C)C(CC[C@]43C)C(C)(C)[C@@H](O)[C@H](O)[C@@H]5O)C2[C@]1(C)O (some centres undefined)	-12.4% [at 17.3 µM]		
CC1(C(=O)O)CCCC2(C)C1CCC13CC(CCC21)C1(CO)OC31 (centres undefined)	0.18%		
C=CC1(C)C=C2C(=O)CC3C(C)(C)CCCC3(C(=O)O)C2(O)CC1 (centres undefined)	-3.68%		
CC(=O)O[C@@H]1[C@H](O[C@@H]2OC[C@](O)(CO)[C@H]2O)[C@@H](O[C@@H]2O[C@@H](C)[C@H](O)[C@@H](O)[C@H]2O)[C@H](OC(=O)[C@]23CCC(C)(C)C[C@H]2C2=CCC4[C@@]5(C)C[C@H](O)[C@H](O[C@@H]6O[C@H](C(=O)O)[C@@H](O)[C@H](O)[C@H]6O)[C@@](C)(C(=O)O)C5CC[C@@]4(C)[C@]2(C)CC3)O[C@@H]1C (some centres undefined)	-7.7% [at 9.23 µM]		
CC(C)C(C(=O)N1CCCC1C(=O)O)N(C)C(=O)C(O)Cc1ccccc1 (centres undefined) (H-[PhLac]-[NMeV]-Pro-OH; configuration not given here)	4.4%		
OCC1=CC[C@@H]2C=CO[C@@H](O[C@@H]3O[C@H](CO)[C@@H](O)[C@H](O)[C@H]3O)[C@H]12	-19.3%		
Cc1coc2c1CC1OC1(C)CCC1OC1(C)C2 (centres undefined)	-1.95%		
C[C@@H]1O[C@@H](O[C@@H]2[C@@H](O)[C@H](O[C@@H]3[C@@H](O)[C@@H](O)[C@H](O[C@H]4[C@H](OC(=O)[C@]56CCC(C)(C)C[C@H]5C5=CCC7[C@@]8(C)C[C@H](O)[C@H](O[C@@H]9O[C@H](C(=O)O)[C@@H](O)[C@H](O)[C@H]9O)[C@@](C)(CO)C8[C@H](O)C[C@@]7(C)[C@]5(C)CC6)OC[C@H](O)[C@@H]4O)O[C@H]3C)OC[C@H]2O)[C@H](O)[C@H](O)[C@H]1O (some centres undefined)	-7.76% [at 9.23 µM]		
